Measurements from PubChem BioAssay AID651719 (The Scripps Research Institute Molecular Screening Center, 2012).
The campaign covered roughly 360,000 compounds. About 1,600 (0.44%) were called active.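 The calls were made as follows: active = inhibition above the screen-wide average plus 3 SD (cut at about 13% in these data); inactive = the rest.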 What follows is part of a selection rich in actives, with near analogues and random picks from the rest.

Target: Galanin receptor type 3 (Homo sapiens) (UniProt O60755)
Sequence (O60755 1-299 limits assumed): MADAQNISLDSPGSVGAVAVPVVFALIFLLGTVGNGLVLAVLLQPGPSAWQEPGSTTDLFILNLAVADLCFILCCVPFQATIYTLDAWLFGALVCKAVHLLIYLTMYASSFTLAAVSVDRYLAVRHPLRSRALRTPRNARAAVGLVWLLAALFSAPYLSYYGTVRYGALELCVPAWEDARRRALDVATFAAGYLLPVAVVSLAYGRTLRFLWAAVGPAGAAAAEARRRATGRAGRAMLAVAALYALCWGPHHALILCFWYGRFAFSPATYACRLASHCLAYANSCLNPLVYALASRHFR
Test: GalR3 antagonists in HEK293 cells, primary screen, cell-based, fluorescence readout (AID 651719);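 also: forskolin and galanin both at EC90 stimulate the cells; cAMP rise reported by CNG channel membrane potential dye signal; 0% = forskolin plus galanin with DMSO and 100% = forskolin alone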
Conditions: HEK293 GalR3-CNG cAMP membrane potential fluorescence; at 3 µM; hits give high values; galR3 body fused to GalR1 C-terminus

SMILES	inhibition
COC(=O)c1cccc([N+](=O)[O-])c1CS(=O)(=O)c1ccc(C)cc1	13.8% (active)
CC(C[N+](C)(C)C)OC(N)=O (configuration not stated)	-2.23% (inactive)
COC(=O)[C@]12C[C@H](CC(=O)NCc3ccccc3)C(=O)N(CCC3=CCCCC3)C1=C[C@H](C(C)(C)C)O[C@@H]2C	-4.94% (inactive)
COc1ccc(-c2cc(C(F)(F)F)nc(SCCC(=O)NCc3ccco3)n2)cc1	-3.08% (inactive)
COC(=O)C1=C(C)N(Cc2ccc(C(F)(F)F)cc2)C(=NCc2ccc(C(F)(F)F)cc2)NC1c1cccc(Cl)c1 (configuration not stated)	-3.2% (inactive)
CCCN1Cc2cccc(C(=O)NCc3ccccc3)c2C1=O	-3.84% (inactive)
COC(=O)Cc1ccc(OCC(=O)Nc2ccc(OC(F)(F)F)cc2)cc1	0.64% (inactive)
C[C@H]1CN([C@@H](C)CO)C(=O)CCCn2nncc2CO[C@@H]1CN(C)C(=O)Nc1ccc(N2CCN(C)CC2)cc1	-5.34% (inactive)
COCCCNC(=O)C[C@H]1C[C@@]2(C(=O)OC)C(=C[C@H](C(C)(C)C)O[C@@H]2C)N(Cc2ccc3c(c2)OCO3)C1=O	-0.33% (inactive)
COc1ccc(NC(=O)CSc2nc(N)c(-c3ccccc3)c(=O)[nH]2)cc1	1.59% (inactive)
COC(=O)C1=C(C)N(Cc2cccc(C(F)(F)F)c2)C(=NCc2cccc(C(F)(F)F)c2)NC1c1ccccc1C(F)(F)F (configuration not stated)	-1.24% (inactive)
CCOc1ccc(C(C)=O)cc1COC(=O)c1cnc(Cl)c(Cl)c1	13.8% (active)
C[C@H]1[C@H](c2ccccc2)Oc2cc(Br)ccc2S(=O)(=O)N1Cc1cccc(F)c1	-2.05% (inactive)
O=C(CSc1ccc(-c2cccs2)nn1)Nc1ccccc1F	-4.48% (inactive)
COc1cccc(NC(=O)N(C)C[C@@H]2OCc3cn(nn3)CCCC(=O)N([C@@H](C)CO)C[C@H]2C)c1	-0.11% (inactive)
COC(=O)c1cc2c(c3c4cc(F)ccc4n(S(=O)(=O)c4ccccc4)c13)C(=O)N(Cc1ccccc1OC)C2	-5.48% (inactive)
CC(=NNC(N)=O)c1ccc(Cl)c(-n2cccc2)c1	-8.67% (inactive)
Nc1nonc1-n1nnc(C(=O)N/N=C/c2cc(Br)ccc2O)c1CSC1=NCCS1	76.9% (active)
COCc1cc(N2CCN(C(=O)OC(C)(C)C)C[C@@H]2C)ccc1N1CCN(Cc2ccccc2)[C@H](C)C1	-0.36% (inactive)
O=C(NCC(=O)N(c1ccccc1)C(C(=O)NCC1CCCO1)c1ccccc1)c1cccs1 (configuration not stated)	0.38% (inactive)
COc1ccc(-c2csc(-c3cccs3)n2)cc1OC	14.8% (active)
COCc1[nH]nc2c1C(c1ccccc1)N(c1ccccc1)C2=O (configuration not stated)	-6.8% (inactive)

SMILES	inhibition
COc1ccc(N2CCN(C(=O)c3ccccc3NC(=O)C3=C(C)OCCS3)CC2)cc1	-6.97% (inactive)
O=C(COC(=O)[C@H](Cc1ccccc1)NC(=O)c1cccs1)Nc1cc(F)ccc1F	-2.8% (inactive)
COc1ccc(N(C(=O)CNC(=O)c2ccco2)C(C(=O)NCC2CCCO2)c2ccccc2)cc1Cl (configuration not stated)	17.1% (active)
Cc1nc(NC(=O)C(C)(C)C)sc1[N+](=O)[O-]	-6.84% (inactive)
CCCC(=O)N1CCC1(C)C(=O)Nc1ccc(-n2cncn2)cc1 (configuration not stated)	-6.01% (inactive)
Cc1ccc(S(=O)(=O)NC(=O)c2cccc(C)c2)cc1	-0.66% (inactive)
Cc1ccc(S(=O)(=O)N2CCN(C(=O)COC(=O)c3c(C)noc3C)CC2)c(C)c1	-3.17% (inactive)
C[C@@H](CN1C2=NC[C@@H](Cc3ccccc3)N2C[C@H]1Cc1ccc(O)cc1)NC(=O)CCC1CCCCC1	-7.8% (inactive)
Cc1ccc(S(=O)(=O)N2CCN(C(=O)COC(=O)c3c(C)cc(C)cc3C)CC2)c(C)c1	14.7% (active)
COc1cccc(OCc2cc(C(=O)N3CCN(C(=O)c4ccco4)CC3)no2)c1	-10.3% (inactive)
Cc1cc(NCCc2c[nH]c3ccccc23)ccc1Oc1cccnc1	-8.42% (inactive)
COC(=O)C1=C(C)N(Cc2cccc(C(F)(F)F)c2)C(=NCc2ccccc2)NC1c1ccccc1C(F)(F)F (configuration not stated)	-3.46% (inactive)
COc1cccc(CNC(=O)[C@H]2CCCN2C(=O)[C@H]2CCCN2C(=O)c2cc(F)cc(F)c2)c1	-4.4% (inactive)
Nc1ncnc2c1ncn2C1OC(CO)CC1O (configuration not stated)	53.3% (active)
COC(=O)c1nc(NC(=O)c2ccc(C(C)(C)C)cc2)n[nH]1	-1.62% (inactive)
CC(Nc1ccc([N+](=O)[O-])cc1[N+](=O)[O-])c1ccccc1 (configuration not stated)	-6.77% (inactive)
O=C(CC(c1ccccc1)c1ccccc1)NCC(O)c1ccc([N+](=O)[O-])cc1 (configuration not stated)	-3.68% (inactive)
C#Cc1ccc(NC(=O)C2(C)CCN2C(=O)Cc2ccc(-c3ccccc3)cc2)cc1 (configuration not stated)	44.5% (active)
CCN1C(=O)N[C@@H]2C[C@H](C(=O)N3CCCC3)[C@H](C)[C@H](c3ccccc3)C[C@@H]21	-5.5% (inactive)
CCN(CC(=O)Nc1cc(Cl)ccc1C)C(=O)CSCc1ccccc1	-6.08% (inactive)
CCOC(=O)CNC(=O)N(C)[C@H]1C[C@H]2c3[nH]c4c(-c5ccc6c(c5)OCO6)cccc4c3CCN2C(=O)[C@H]1[C@H](C)O	-5.71% (inactive)
Cc1c(Cl)cccc1NC(=O)CSc1ccc(-c2cccnc2)nn1	14.3% (active)

SMILES	inhibition
CSc1ccc(Oc2cccc3c2S(=O)(=O)N([C@H](C)c2ccccc2)C[C@@H](COCc2ccccc2)O3)cc1C	-3.93% (inactive)
COc1ccc(C2Nc3ccccc3C(=O)N2c2ccc(Cl)cc2)cc1Cn1cc([N+](=O)[O-])cn1 (configuration not stated)	28.1% (active)
O=C(CC1C(=O)NCCN1CC(c1ccccc1)c1ccccc1)NCC1CCOCC1 (configuration not stated)	-1.82% (inactive)
Cc1ccc(F)cc1NC(=O)Cc1nn(C)c(=O)c2ccccc12	41.5% (active)
NC(=O)c1ncn([C@@H]2O[C@H](C(=O)O)[C@@H](O)[C@H]2O)n1	-7.36% (inactive)
CCOC(=O)C1CSCCS(=O)(=O)N1Cc1ccc(Cl)cc1 (configuration not stated)	-4.45% (inactive)
COC(=O)C1=C(C)N(Cc2ccccc2C(F)(F)F)C(=NCC2CC2)NC1c1cccc(Cl)c1 (configuration not stated)	-5.91% (inactive)
COc1ccc(C(C)(O)c2nc(-c3ccc(C)c(C)c3)cs2)cc1 (configuration not stated)	-5.12% (inactive)
Cc1ccc(S(=O)(=O)N2CCCCC2)cc1NC(=O)[C@@H]1CCCN1C(=O)c1cccs1	-1.7% (inactive)
COc1ccc(OC)c(NC(=O)CSc2nc(-c3ccccc3)cc(=O)[nH]2)c1	-1.18% (inactive)
COc1cccc(CC(=O)N2CCN(C(=O)C(=O)c3cccc(C(F)(F)F)c3)CC2)c1	1.16% (inactive)
COC(=O)c1c(-c2ccc(OC)cc2)c2c(c3c4cc(OC)ccc4n(S(=O)(=O)c4ccc(F)cc4)c13)C(=O)N(C)C2	-4.47% (inactive)
COc1cc(C(=O)Nn2c(O)c(C3=c4ccccc4=NC3=O)sc2=S)ccc1O	19.3% (active)
c1ccc(Cc2ccc(OCCn3ccnc3)cc2)cc1	44.4% (active)
Cn1c(N)c(C(=O)COC(=O)c2ccc3ccccc3c2)c(=O)n(C)c1=O	-4.21% (inactive)
COc1ccccc1-c1c(C#N)c(N)nc2c1CCC2	-3.19% (inactive)
CCCCCCCCn1c2c(c(=N)c3c1CCC3)CCCC2	30.2% (active)
COc1ccc(Cl)cc1NC(=O)[C@@H]1CCCN1C(=O)c1cccs1	-4.08% (inactive)
COc1ccc(C2Nc3ccccc3C(=O)N2Cc2ccccc2)cc1Cn1nnc2ccccc21 (configuration not stated)	-2.99% (inactive)
Cc1ccc(NC(=O)N2c3ccccc3SC2c2ccco2)c(C)c1 (configuration not stated)	-5.21% (inactive)
COc1ccc(/C=C/C(=O)OCC(=O)N2CCN(S(=O)(=O)c3ccc(C)cc3C)CC2)cc1OC	-2.95% (inactive)
COC(=O)c1ccccc1NC(=O)CSc1n[nH]c(-c2ccncc2)n1	-2.72% (inactive)

SMILES	inhibition
C=CCN=C1NC(c2ccccc2)C(C(=O)OC)=C(C)N1Cc1ccc(C(F)(F)F)cc1 (configuration not stated)	-6.78% (inactive)
Nc1[nH]c(C(=O)c2ccc(Br)cc2)c(-c2ccc3c(c2)OCO3)c1C(=O)NCCc1c[nH]c2ccccc12	-6.84% (inactive)
COCCNC(=S)N(C)[C@H]1C[C@H]2c3[nH]c4ccccc4c3CCN2C[C@H]1[C@H](C)O	-3.71% (inactive)
CC1(C)Cc2c(cnn2-c2cccc(F)c2)C(NC(=O)c2cc[n+]([O-])cc2)C1 (configuration not stated)	-2.25% (inactive)
COc1cc2c(cc1OC)CN(C(=O)c1ccc(S(=O)(=O)N3CCCCCC3)cc1)CC2	1.33% (inactive)
COc1cc(Nc2nc3ccc(Cl)cc3n3cnnc23)cc(OC)c1OC	-10.3% (inactive)
Cc1ccc(F)cc1NC(=O)CSCc1c(C)noc1C	-4.98% (inactive)
Cc1cc(Br)cn2c(Cc3ccccc3C(F)(F)F)c(-c3ccc(C#N)cc3)nc12	-0.22% (inactive)
COC(=O)C1=C(C)N(Cc2ccccc2C(F)(F)F)C(=NCc2ccc(C(F)(F)F)cc2)NC1c1ccc(F)cc1 (configuration not stated)	-4.63% (inactive)
O=C1COc2ccc(C(=O)COC(=O)c3ccccc3Cl)cc2N1	-5.73% (inactive)
C=CCC1(CC=C)CCCN1C(=O)c1cc(COc2ccc(-n3cncn3)cc2)on1	80.6% (active)
O=C(N[C@H](C(=O)N1CCC[C@H]1C(=O)NCCc1ccccc1Cl)c1ccccc1)c1ccccc1	-7.99% (inactive)
O=C(CC1C(=O)NCCN1CC(c1ccccc1)c1ccccc1)NCCc1cn[nH]c1 (configuration not stated)	13.4% (active)
CC[C@H](C)[C@H]1CNC(=O)C(=O)N1CC1CCN(CCc2ccc(OC)c(OC)c2)CC1	1.44% (inactive)
COc1cccc(CNC(=O)[C@H]2CCCN2C(=O)[C@H]2CCCN2C(=O)C2CCCCC2)c1	-6.3% (inactive)
COC(=O)C(C(=O)OC)c1ccccc1NS(=O)(=O)c1cccc2ccccc12	-6.36% (inactive)
CC(=O)C1=C(C)N(Cc2ccc(Cl)cc2)C(=S)NC1c1ccc(F)cc1 (configuration not stated)	-2.41% (inactive)
NC(=O)c1ccc(NC(=O)COC(=O)C(Cc2ccccc2)NC(=O)c2ccccc2)cc1 (configuration not stated)	15.4% (active)
CC(C)(C)NCc1cc(Br)ccc1OC1CCCC1	-9.54% (inactive)
CC(=O)c1ccc(NC(=O)C(C)N(C)CC(=O)Nc2ccccc2Cl)cc1 (configuration not stated)	-3.44% (inactive)
N#Cc1c(N)nc2c3c(sc(=N)c2c1N)NC(=O)CC3c1ccccc1Cl (configuration not stated)	62.4% (active)
